GLA inh pH 4.5: blocks human alpha-galactosidase A at pH 4.5 | 230,000 tested, under 10 active | P06280 | activity change, negative = inhibition, % at 105 µM | purified enzyme, 4-MU-alpha-Gal fluorescence, pH 4.5;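 further: 0% = full activity with enzyme and -100% = basal without enzyme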
PNC assembly inh: inhibitors of perinucleolar compartment assembly | PC3M PTB-GFP, PNC prevalence imaging, 16 h; active compounds read low | activity change (PNC), negative = inhibition, % at 10 µM | hit rate 3.1% among 140,000 | AID 2417;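 active means readout at or below -70, meaning at least 70% loss of cells showing the perinucleolar compartment, a nuclear body marking cancer cells; inconclusive means readout between -30 and a set limit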;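 further: plate controls were DMSO wells for no effect and camptothecin positive control wells for full effect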
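PC3M cells stably expressing PTB-GFP, 750–1000 cells/well, treated 16 h at 37 °C with compound (23 nl of library stock), in duplicate. After paraformaldehyde fixation and Hoechst stain, imaged at 20x; PNC prevalence scored by image analysis.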
12-hLO inh: 12-hLO (ALOX12) enzyme inhibition; AID 1452; hit rate 0.12% among 150,000; purified 12-hLO, xylenol orange hydroperoxide absorbance; P18054; Potency, µM (top dose mostly 57.1 µM), for the others: top-dose activity change, negative = inhibition, most hits filed as inhibitors; further: potency means the concentration at half of the fitted maximal effect; nearly all actives have a fitted effect of over 55% in size
Target sequence (P18054 whole entry, looked up): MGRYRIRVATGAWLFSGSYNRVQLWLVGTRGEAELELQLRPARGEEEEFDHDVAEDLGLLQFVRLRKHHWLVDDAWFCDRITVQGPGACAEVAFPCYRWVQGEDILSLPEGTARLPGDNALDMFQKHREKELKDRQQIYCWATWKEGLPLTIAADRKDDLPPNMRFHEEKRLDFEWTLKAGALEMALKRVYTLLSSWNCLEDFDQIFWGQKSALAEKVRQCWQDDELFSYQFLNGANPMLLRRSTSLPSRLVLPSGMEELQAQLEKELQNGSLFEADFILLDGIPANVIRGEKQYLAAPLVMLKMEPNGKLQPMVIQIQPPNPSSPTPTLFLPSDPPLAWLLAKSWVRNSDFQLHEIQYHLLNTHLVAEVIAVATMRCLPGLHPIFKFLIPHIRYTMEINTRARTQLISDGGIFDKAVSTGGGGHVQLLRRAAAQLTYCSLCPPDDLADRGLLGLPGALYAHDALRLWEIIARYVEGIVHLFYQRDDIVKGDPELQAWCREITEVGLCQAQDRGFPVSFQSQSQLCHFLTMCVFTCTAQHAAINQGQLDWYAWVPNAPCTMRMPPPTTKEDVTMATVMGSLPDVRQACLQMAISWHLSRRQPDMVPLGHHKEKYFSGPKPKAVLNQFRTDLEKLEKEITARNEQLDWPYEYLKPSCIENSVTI
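150 nM 12hLO, 25 mM Hepes pH 7.0 + 0.01% Triton X-100; cpd preinc 15 min RT; 40 uM arachidonic acid, 30 min RT; Fe-XO 30 min; A573/A405 ratio as read-out.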
ALDH1A1 inh: ALDH1A1 (human) enzyme inhibition; Purified ALDH1A1, NADH fluorescence, propionaldehyde substrate; P00352; Potency, µM (doses to about 75.3 µM), for inactives: at the top dose activity, negative = inhibition, hits mostly inhibitors; hit rate 7.3% among 220,000; AID 1030; active means well fitted inhibition curve with a large enough effect, not every such curve was filed as active; inconclusive means small, poorly fitted or top-dose-only effect, or another doubt; inactive means no such curve, though single readings can be large or run the other way;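 further: potency means the concentration at half of the fitted maximal effect; plate controls were no enzyme wells and a reference inhibitor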
GLA spleen mod: alpha-galactosidase A (human) modulation; P06280; human spleen homogenate, 4MU-alpha-Gal fluorescence, 40 min; Potency, µM (top dose mostly 80 µM), for inactives: top-dose activity change, negative = inhibition, hits mostly inhibitors; hit rate 0.008% among 240,000; AID 2107;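 further: potency means the concentration at half of the fitted maximal effect; 0% = enzyme with vehicle and -100% = no enzyme basal signal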
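Human spleen homogenate (1 ug) as enzyme source, 4-methylumbelliferyl-alpha-D-galactopyranoside 1 mM final, citrate/phosphate pH 5.0 with 0.01% Tween-20. Compounds 40 min at 37C, NaOH/glycine stop; fluorescence Ex 365/Em 440, Hill-fit AC50.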
HPGD block: inhibitors of human 15-hydroxyprostaglandin dehydrogenase (HPGD). P15428. purified HPGD, NADH fluorescence kinetic, PGE2 substrate. Potency, µM, without a hit: at the highest dose activity change, negative = inhibition, hits mostly inhibitors. hit rate 4.3% among 150,000. AID 894; active means well fitted inhibition curve with a large enough effect, not every such curve was filed as active; inconclusive means small, poorly fitted or top-dose-only effect, or another doubt; inactive means no such curve, though single readings can be large or run the other way; further: potency means the concentration at half of the fitted maximal effect
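NADH formation kinetics: reaction with 30 uM PGE2 and 1 mM NAD+ (final), 20 nM enzyme, Tris-HCl pH 8 with Tween 20, after 15 min compound preincubation at room temperature. Fluorescence change, last versus first of five reads.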
* marks the source's active call; other numbers are inactive results; ? = inconclusive; / = no result given; [ ] = dose if it differs, or a comment. Shown are actives, neighbours in structure and some others; about 10% of the full set was active somewhere. Unless noted, the call rests on the fitted dose curve; in most records, active means well fitted curve in the direction sought with a large enough effect; inconclusive means small, poorly fitted or top-dose-only effect, or another doubt; inactive means no such curve, though single readings can be large; an effect the other way counts as inactive or inconclusive. Unless noted, on the % scale 0 is the no-effect control and ±100 the full control effect.

SMILES	GLA inh pH 4.5	PNC assembly inh	12-hLO inh	ALDH1A1 inh	GLA spleen mod	HPGD block
Cc1ccc(S(=O)(=O)N/N=C2/CC(=O)CC(C)(C)C2)cc1[N+](=O)[O-]	-1	/	/	/	1%	/
O=C(Oc1c(Br)cc(C(=S)N2CCOCC2)cc1Br)c1ccc(Cl)cc1	-5	36	-26%	6.3µM*	-1%	16µM*
Nc1nc(SCC(=O)Nc2ccc(Cl)cc2)[nH]c(=O)c1-c1ccccc1	1	/	/	?	-15%	/
CCn1c(SCC(=O)Nc2sc3c(c2C#N)CCC(C(C)(C)C)C3)nnc1-c1ccco1 (stereo not drawn)	-13	24	3%	40µM*	-9%	-23%
N#Cc1c(NC(=O)c2cnccn2)sc2c1CCCC2	-12	7	1%	14µM*	-8%	28µM*
O=C(NCc1ccccc1)c1noc2c1CCCC2	-4	-3	-1%	2%	21%	-19%
COc1ccc(CCNc2oc(-c3ccco3)nc2C#N)cc1	-8	-100*	-6%	?	-7%	?
CCC1OC(=O)C[C@H](O)C(C)[C@@H](O[C@@H]2OC(C)C(O)C(N(C)C)C2O)C(CCN2CC(C)CC(C)C2)CC(C)C(=O)/C=C/C(C)=C\[C@@H]1COC1OC(C)C(O)C(OC)C1OC (stereo partly drawn)	-11	/	14%	7%	15%	-8%
COC(=O)N1C(C2CC2)=Cc2ccccc2C1CC(C)=O (stereo not drawn)	-1	/	2%[11.4 µM]	2%	6%	-4%
CCN[C@@H]1C[C@H](C)S(=O)(=O)c2sc(S(N)(=O)=O)cc21	8	/	-1%[25.6 µM]	13%[20.9 µM]	8%[29.1 µM]	-3%
Cc1ccccc1Nc1nc(CSc2nnnn2-c2ccccc2)cs1	2	32	-17%	7.9µM*	2%	?
CCOC(=O)C1CCN(c2c(N3CCN(c4ccccc4OC)CC3)c(=O)c2=O)CC1	3	-82*	2%	1%	1%	?
CCc1cc2c(Sc3nc4ccccc4s3)ncnc2s1	-1	27	-8%	20µM*	-1%	25µM*
O=C(Oc1ccccc1)c1ccc2nsnc2c1	-1	5	-2%	4µM*	-7%	-5%
O=C(C1CCN(S(=O)(=O)c2cccc3nsnc23)CC1)N1CC=C(c2ccccc2)CC1	-27	?	-2%	?	-14%	-21%
COC(=O)c1cc(=O)n(Cc2cccs2)c(=NCc2cccs2)s1	-4	12	-4%	0.32µM*	-1%	-15%
O=c1c(-c2cc(F)cc(F)c2)nc2cncnc2n1C1CC1	/	/	/	9%	-2%	/
COc1ccccc1NS(=O)(=O)c1cc(NC(=O)C2CC2)ccc1N1CCOCC1	-3	/	/	?	1%	/
O=C(Nc1nccs1)c1ccc(COc2ccc(F)cc2)o1	6	31	-3%	?	8%	14µM*
N[C@H](C(=O)O)c1nn[nH]n1	-7	/	-3%	3%	-3%	-1%
c1ccc(NCCCNc2ccccc2)cc1	-6	-26	0%	20µM*	-2%	-4%
O=C(CSC1=NC(=O)C(c2ccccc2)C(=O)N1)Nc1ccccc1[N+](=O)[O-] (stereo not drawn)	-2	/	/	?	-6%	/
Cn1c(CN2CCCC(C(=O)c3ccc4c(c3)OCO4)C2)nc2ccccc21 (stereo not drawn)	3	/	/	28µM*	6%	/
Cc1cccc(-n2nnnc2-c2cnccc2C(F)(F)F)c1C	-15	/	/	16µM*	9%	/
O=C(O)CCCC[C@@H]1SC[C@H]2NC(=O)N[C@@H]12	4	/	-1%	-2%	6%	4%
SMILES	GLA inh pH 4.5	PNC assembly inh	12-hLO inh	ALDH1A1 inh	GLA spleen mod	HPGD block
O=S1(=O)[C@H]2C[C@@H]3C=C[C@]2(CN1Cc1ccc(C(F)(F)F)cc1)O3	9	/	/	/	-7%	/
COCCCNS(=O)(=O)c1ccc2c(c1)OCCO2	6	3	-3%	-13%	-7%	-13%
Cc1cccc(C=Nc2ccc3c(c2)oc2ccccc23)c1O	5	?	-5%	10%	5%	?
Cc1ccc2c(c1)Sc1ccccc1CC2=O	0	35	-4%	18µM*	7%	25µM*
CCOC(=O)N1CCN(C(=O)C2CCN(Cc3cccc(OCc4ccccc4)c3)CC2)CC1	-6	54	-3%	14µM*	-3%	-7%
Cc1ccc(CN2C(=O)C(C)(C)Oc3ccc(C(=O)N4CCCCC4)cc32)cc1	4	0	-8%	4%	-4%	32µM*
O=C1NC2(CCCc3ccccc32)C(=O)N1CCOc1ccc(Br)cc1 (stereo not drawn)	-3	-9	-3%	4%	-2%	16µM*
COc1ccc(C(=O)N2CCCC(CCC(=O)NCc3ccc(F)c(F)c3)C2)o1 (stereo not drawn)	-6	/	/	16µM*	-5%	/
CCc1nnc(NC(=O)c2ccc(S(=O)(=O)N3CCc4ccccc4C3)cc2)s1	3	-85*	-2%	3%	-5%	-13%
Clc1ccc(-c2ccc(C=Nc3ccc(N4CCOCC4)cc3)o2)c(Cl)c1	1	/	/	-4%	5%	/
O=C(c1cccc(F)c1)N1CCC2(CCCN(c3ccc(-c4ccccc4)cc3)C2)CC1	/	/	-7%	1%	3%	-10%
CN(C)c1ncc2nc(-c3ccccc3)c(=O)n(Cc3cccs3)c2n1	/	/	/	?	15%	/
COc1ccc(S(=O)(=O)N2Cc3ccccc3CC2C(=O)Nc2nccs2)cc1 (stereo not drawn)	-2	24	0%	5µM*	1%	-14%
CCNc1ncc2nc(-c3ccc(Cl)cc3)c(=O)n(Cc3cccc(OC)c3)c2n1	/	/	/	2%	-12%	/
Clc1ccc(-c2nnc(-c3ccco3)nc2N2CCCCC2)cc1	-9	?	-7%	2.2µM*	1%	?
CC(NS(=O)(=O)c1ccc(CCC(=O)N2CCN(C)CC2)cc1)c1ccccc1 (stereo not drawn)	6	-82*	-4%	8%	-1%	-1%
COC(=O)N1[C@H]2CC[C@@]3(C)C=C(C)O[C@]1(C)C3c1ccccc12	0	/	/	19%	-9%	-2%
N#Cc1c(-c2ccco2)nc(SCc2ccc(F)cc2)[nH]c1=O	9	-13	2%	0%	1%	10µM*
C=CCN1CCN(C(c2cc(OC)ccc2OC)c2nnnn2CC2CCCO2)CC1 (stereo not drawn)	11	?	1%	28µM*	20%	-12%

Screening results: PubChem BioAssay, National Center for Advancing Translational Sciences (NCATS)
